From PubChem
Glioma ERSR ind = inducers of ER stress response in human glioma cells; U87-MG GRP78 promoter luciferase reporter, 16 h; Potency, µM, for inactives: top-dose activation, hits mostly activators; 0.02% of 420,000 active; AID 602332; note: series mostly up to about 76 µM; % of control where 0% means no effect; nearly all actives have a fitted effect of over 35% in size
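Stably transfected U87-MG human glioma cells carrying a GRP78-based luminescent sensor were seeded at 1000 cells/well, pin-dosed with compounds and incubated 16 h. Luciferase reagent was then added, and end-point luminescence was read after 10 min at room temperature.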
Abeta rescue = compounds reversing amyloid beta toxicity in yeast; 0.063% of 410,000 active; yeast expressing A-beta42, growth rescue, OD600, 48 h; response scale: 0% DMSO, 100% iron-clioquinol control; Potency, µM (doses to about 46.1 µM), usual class: activators; note: nearly all actives have a fitted effect of over 55% in size
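Yeast A-beta toxicity model in growth medium with pinned compounds, 48 h at 30 C; growth read as absorbance at 600 nm. Normalized to FeCl3/clioquinol equimolar mix (positive) and DMSO (negative).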
FUS suppressor = FUS proteinopathy suppression in yeast | 0.24% of 390,000 active | Potency, µM (titrated, usually from 76.6 µM), actives largely listed as activators | AID 1347120 | S. cerevisiae FUS-expressing, growth rescue, OD600, 24 h;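 note: plate controls were DMSO vehicle for no effect and reference control for full effect; nearly all actives have a fitted effect of over 55% in size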
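Yeast FUS proteinopathy model; galactose-induced FUS (2%), starting OD 0.005. Cpds in dilution series, 24hr, 30C, 99% humidity. Abs 600 nm growth. Pos ctrl CP55940 (top 92uM final); neg ctrl DMSO.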
aSyn yeast inh = alpha-synuclein toxicity inhibition in yeast; Yeast expressing alpha-synuclein, growth rescue, BacTiter-Glo, 24 h; Potency, µM (series often up to 46.1 µM), for the others: top-dose growth rescue (activation), hits mostly activators; 0.14% of 370,000 active; AID 652106; note: % of control where 0% means no effect; nearly all actives have a fitted effect of over 65% in size
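Readout is rescue of growth in alpha-synuclein-expressing yeast, so inhibitors of toxicity appear as activators. Growth after 24 hr at 30 deg C in galactose medium is quantified by luminescence.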
MBNL1-CUG inh = blocks human MBNL1 binding to CUG repeat RNA; AID 2675; 0.036% of 280,000 active; TR-FRET MBNL1-His/biotin-(CUG)12 binding, 665/545 ratio; Potency, µM (top dose mostly 57.5 µM), inactives show at the highest dose activity change, negative = inhibition, actives largely listed as inhibitors; Q9NR56; active = well fitted inhibition curve with a large enough effect in the signal ratio, with a control signal flat, not every such curve was filed as active; inconclusive = small, poorly fitted or top-dose-only effect, or effect the other way, or a change in a side signal; inactive = no such curve, though single readings can be large or run the other way; the % refers to the signal ratio; note: % is set by controls: 0 for no effect and ±100 for the full control effect
Target sequence (Q9NR56 whole entry, looked up): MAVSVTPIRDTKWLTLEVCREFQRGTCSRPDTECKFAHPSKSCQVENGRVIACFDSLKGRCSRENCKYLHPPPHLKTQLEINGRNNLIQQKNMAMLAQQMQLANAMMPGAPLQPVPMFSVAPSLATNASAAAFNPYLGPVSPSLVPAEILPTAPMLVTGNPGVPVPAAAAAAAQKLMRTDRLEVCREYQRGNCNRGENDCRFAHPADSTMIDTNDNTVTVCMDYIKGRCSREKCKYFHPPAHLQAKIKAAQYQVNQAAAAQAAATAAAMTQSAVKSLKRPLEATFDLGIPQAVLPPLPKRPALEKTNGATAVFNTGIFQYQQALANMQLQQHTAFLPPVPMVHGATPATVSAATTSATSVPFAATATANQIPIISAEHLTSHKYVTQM
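MBNL1-His + Biotin-(CUG)12, cpd titration 92 nM–58 uM; Tb anti-His Ab 0.055 ng/ul, SA-XL665 5 nM (final); 60 min RT; ratiometric 665/545 nm, Ex 340 nm; normalized to buffer and full-complex controls.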
TDP-43 yeast inh = rescues yeast growth from TDP-43 toxicity. Potency, µM (highest dose often 46.1 µM), without a hit: at the top dose growth rescue (activation), most hits filed as activators. TDP-43 expressing yeast growth rescue, BacTiter-Glo, 24 h. 1.8% of 410,000 active; note: % of control where 0% means no effect; nearly all actives have a fitted effect of over 50% in size
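Galactose-induced TDP-43 yeast, OD600=0.02, compound pinned; 24 hr, 30 deg C; BacTiter-Glo luminescence for growth. Inhibitors of TDP-43 toxicity read as activators.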
* hit, by the source's call; [ ] = remark or other dose. Hits are enriched below; roughly 2% of the tested compounds scored in any of these assays. Unless noted, calls come from the whole dose curve; as a rule, active = well fitted curve in the direction sought with a large enough effect; inconclusive = small, poorly fitted or top-dose-only effect, or another doubt; inactive = no such curve, though single readings can be large; an effect the other way counts as inactive or inconclusive. Potency is the fitted concentration of half-maximal effect.

COC(=O)c1cc(CNC(=O)c2ccc3ccccc3n2)cc(NC(=O)c2cccc(OC)c2)c1 was read as Glioma ERSR ind -3%.
`Clc1cccc(Cc2c(-c3ccccc3)nc3c4ccccc4ccn23)c1` gave Glioma ERSR ind 2%, Abeta rescue inactive, FUS suppressor inactive, aSyn yeast inh inconclusive and TDP-43 yeast inh 11µM*.
CCOc1ccc(C(=O)O/N=C(\N)c2ccccn2)cc1 was read as Glioma ERSR ind -14%, Abeta rescue inactive, FUS suppressor inactive, aSyn yeast inh -48%, MBNL1-CUG inh 1% and TDP-43 yeast inh 13µM*.
`CN1CCC(N[C@@H](Cc2c[nH]c3ccccc23)C(=O)NCC(c2ccccc2)c2ccccc2)(C(=O)NC2CCCCC2)CC1` gave FUS suppressor inactive.
`COc1ccc2c(c1)OC[C@H]1[C@H]2N2C(=O)c3cc(C)ccc3NC(=O)[C@@]2(C)[C@H]1c1ccccc1` gave Glioma ERSR ind -2%, Abeta rescue inactive, FUS suppressor inactive, aSyn yeast inh 4% and TDP-43 yeast inh inconclusive.
COc1ccc(Cl)cc1C1=CC(=O)C[C@H](c2ccc(F)cc2)C1 was read as Glioma ERSR ind 2%, Abeta rescue inactive, FUS suppressor inactive, aSyn yeast inh 2% and TDP-43 yeast inh 13µM*.
`CC(OC(=O)/C=C/c1ccco1)C(=O)Nc1cccc([N+](=O)[O-])c1` (configuration not stated) gave Glioma ERSR ind -2%, Abeta rescue inactive, aSyn yeast inh 0%, MBNL1-CUG inh inconclusive and TDP-43 yeast inh 11%.
`COCCNc1ncnc2c1c(-c1ccccc1)cn2-c1cccc(Cl)c1` gave Glioma ERSR ind -2%, Abeta rescue inactive, FUS suppressor inconclusive and TDP-43 yeast inh 35µM*.
O=C(c1ccc2ncsc2c1)N1CCN(c2nc3ccccc3s2)CC1 was read as Glioma ERSR ind -1%, Abeta rescue inactive, FUS suppressor inactive, aSyn yeast inh -10%, MBNL1-CUG inh 5% and TDP-43 yeast inh inconclusive.
`CCn1c(-c2cc(-c3ccc(OC(C)C)cc3)nc3ccccc23)n[nH]c1=S` gave Glioma ERSR ind 11%, Abeta rescue inactive, FUS suppressor 35µM*, aSyn yeast inh -4%, MBNL1-CUG inh 13% and TDP-43 yeast inh inconclusive.
`CCC1CN(CC(=O)NCc2cc(C)n(C)n2)Cc2cc(OC)ccc2O1` (configuration not stated) gave Glioma ERSR ind -2%.
`C=C1C(n2cnc3c(=O)[nH]c(N)nc32)C[C@H](O)[C@H]1CO` (some centres not stated) gave Glioma ERSR ind -3%.
`CCOC(=O)CSc1nc2c(sc(=S)n2-c2ccc(CC)cc2)c(=O)[nH]1` gave Glioma ERSR ind 40µM*, Abeta rescue inactive, FUS suppressor inactive, aSyn yeast inh 5%, MBNL1-CUG inh 3% and TDP-43 yeast inh -13%.
Screening N/C(Cc1ccc(Cl)cc1Cl)=N\OC(=O)Cc1ccc(Cl)cc1 returned Glioma ERSR ind -1%, Abeta rescue inactive, FUS suppressor inactive, aSyn yeast inh -61% and TDP-43 yeast inh 1.3µM*.
For CCOc1cccc(C(=O)Nc2ccc(N3CCCC3)cc2)c1 the results were Glioma ERSR ind 2%, Abeta rescue inactive, FUS suppressor inactive, aSyn yeast inh -4%, MBNL1-CUG inh -2% and TDP-43 yeast inh 1%[1.82 µM].
`O=C(CSc1ncccn1)NCC1Cc2cccc(-c3ncccn3)c2O1` (configuration not stated) gave Glioma ERSR ind -2%.
CC(=O)N1CCC[C@H]1C(=O)NCC1Cc2cc(-c3cnccn3)cc(Cl)c2O1 (some centres not stated) was read as Glioma ERSR ind -2%.
`C=CCN1[C@@H](Cc2ccccc2)COc2cccc(F)c2S1(=O)=O` gave FUS suppressor inactive.
`Cc1ccc(C(C)C)c(OCc2ccc(C(=O)N/N=C/c3cccc(O)c3O)cc2)c1` gave Glioma ERSR ind -8%, Abeta rescue inconclusive, FUS suppressor inactive, aSyn yeast inh 13µM*, MBNL1-CUG inh inconclusive and TDP-43 yeast inh 13µM*.
O=C(c1ccc(N2CCN(C(=O)c3ccccc3Br)CC2)cc1)c1cccc(F)c1 was read as Glioma ERSR ind 0%, Abeta rescue inactive, FUS suppressor inactive, aSyn yeast inh 19%, MBNL1-CUG inh 2% and TDP-43 yeast inh 14µM*.
O=C(Nc1ccc2c(c1)OCO2)c1cc(C2CCCN(C(=O)CCCc3ccccc3)C2)on1 (configuration not stated) was read as Glioma ERSR ind 0%, Abeta rescue inactive, FUS suppressor inconclusive, aSyn yeast inh 17% and TDP-43 yeast inh inconclusive.
CC(C)C1C(=O)N(Cc2cn(CCC3OCCO3)nn2)CCS(=O)(=O)N1Cc1ccc(-c2ccc(F)cc2Cl)cc1 (configuration not stated) was read as Glioma ERSR ind -3%, Abeta rescue inactive, FUS suppressor inconclusive, aSyn yeast inh inconclusive and TDP-43 yeast inh 22µM*.
For CCCOc1ccc(F)cc1-c1cc(C(=O)Nc2ccc(OC)cc2C)[nH]n1 the results were Glioma ERSR ind 0%, Abeta rescue inactive, FUS suppressor inactive, aSyn yeast inh -9% and TDP-43 yeast inh 25µM*.
Screening COc1ccc(CN2CN3Cc4ccc(C)cc4C3CS2(=O)=O)cc1 (configuration not stated) returned FUS suppressor inactive.
For Cc1cccc(OCC(=O)Nc2ccc(N3CCCC3)cc2)c1C the results were Glioma ERSR ind -4%, Abeta rescue inactive, FUS suppressor 25µM*, aSyn yeast inh 29%, MBNL1-CUG inh 0% and TDP-43 yeast inh 1%.
For CCOC(=O)c1c(CN2CCOCC2)n(-c2ccccc2)c2cc(Br)c(O)cc12 the results were Glioma ERSR ind -1%, Abeta rescue inactive, FUS suppressor inactive, MBNL1-CUG inh -10% and TDP-43 yeast inh -13%.
`Cn1c(NC(=O)c2ccccc2)nc(Cc2ccccc2)c1-c1ccccc1` gave FUS suppressor inactive.
`Cc1ccc(S(=O)(=O)Nc2ccc3nc(-c4ccc(F)cc4)oc3c2)cc1` gave Abeta rescue inactive, FUS suppressor inactive and TDP-43 yeast inh 0%.
Cc1nn(C)cc1CN1CCOc2ccc(C(C)(O)COc3ccccc3)cc2C1 (configuration not stated) was read as Glioma ERSR ind -5%.
Screening S=c1[nH]nc(COc2ccc3ccccc3c2)o1 returned Glioma ERSR ind -5%, Abeta rescue inactive, FUS suppressor inactive, aSyn yeast inh -7%, MBNL1-CUG inh -7% and TDP-43 yeast inh 11µM*.
